Among the data in PubChem BioAssay AID1530 (NMMLSC, 2009) are percent response values, retold here.

In all, about 290,000 compounds went through this assay and about 1,000 (0.34%) were called active. This is one part of a sample in which actives are shown more often than they occur. Cut-off read from the data, not from the text of the source: active = percent response above about 24% (passing the limit was not always enough); inactive = the rest.

In the test the test system is MEKK2 (MAP3K2) mutant PB1 domain binding to MEK5, human. Nature of the test: MEK5 binding signal on mutant MEKK2 PB1, primary screen, biochemical, multiplex bead flow cytometry, Alexa488-MEK5 (AID 1530). The conditions noted are these: at 10 µM, stronger effect = higher value.
As to `COCCNC(=O)/C(C#N)=C/c1nc(N(C)C)n(-c2ccc(F)cc2)c1Cl`, the percent response was 63% (active).

For `CCCN1CCN(C(=O)CCCNC(=O)c2ccc(Cl)cc2)CC1`, the percent response is -2% (inactive).

`Cc1ccc2nc(-c3ccc(NC(=O)CN(C)S(=O)(=O)c4ccccc4)cc3)sc2c1`: the percent response was -5% (inactive).

For the compound `CCc1ccc2nc(N(CCCN(C)C)C(=O)c3ccc4c(c3)OCCO4)sc2c1`, the percent response was 3% (inactive).

As for `Cc1cccc(-c2nc3ccc(C(=O)NCCN4CCN(C)CC4)cc3nc2-c2cccc(C)c2)c1`, the percent response is 34% (active).

Regarding `CC(NS(=O)(=O)c1ccc(Br)cc1)C(=O)NCC1CCCO1` (configuration not stated), the percent response is 4% (inactive).

Consider `C/C(=N\NC(=O)c1ccoc1C)c1ccccc1O`, for which the percent response is 3% (inactive).

For `CCOc1ccccc1NC(=O)Cn1ncc2ccc([N+](=O)[O-])cc21`, the percent response was 3% (inactive).

As to `COCCCNC(=O)/C(C#N)=C/c1c(N2CCCCCC2)nc2ccccn2c1=O`, the percent response was 5% (inactive).

Regarding `Cn1c(=O)c2cc(S(=O)(=O)NCCC(=O)Nc3ccc(F)cc3F)ccc2n(C)c1=O`, the percent response is -8% (inactive).

In the case of `CCCNC(=O)c1ccc(Cl)c(Cl)c1`, the percent response is -1% (inactive).

Turning to `O=C(NCCCN1CCCCCC1)C1CC(=O)N(C2CCCC2)C1` (configuration not stated), the percent response is 31% (active).

Regarding `Cc1nc(-c2ccccc2)sc1C1(C)CC(c2cccnc2)=NO1` (configuration not stated), the percent response was -3% (inactive).

Turning to `CCN1CCN(CCNC(=O)c2ccc(/C=C3/Sc4ccccc4N(Cc4cccc(C)c4)C3=O)cc2)CC1`, the percent response was 59% (active).

In the case of `NS(=O)(=O)c1ccc2nc(NC(=O)C3=COCCO3)sc2c1`, the percent response is -4% (inactive).

`O=C(Nc1cccc(-c2cccc(Cl)c2)c1)C1CCN(C2CCC2)CC1`: the percent response was 14% (inactive).

Consider `CCN(CC)CCN(C(=O)c1ccc(S(=O)(=O)N2CCOCC2)cc1)c1nc2cc3c(cc2s1)OCCO3`, for which the percent response was 11% (inactive).

Consider `Cc1cc(C)n(CC(O)COc2ccc(C(C)(C)C)cc2)n1` (configuration not stated), for which the percent response was -1% (inactive).

Regarding `CC1CCN(CC(=O)Nc2nccs2)CC1`, the percent response is 3% (inactive).

`Cc1cccc(Nc2nc(NCCO)nc(N3CCCC3)n2)c1`: the percent response was 4% (inactive).

In the case of `CC(=O)Nc1ccc(-c2nc3ccccc3o2)cc1`, the percent response is 28% (active).

Regarding `O=C(CCc1nnc2ccc(NCc3ccccc3Cl)nn12)NCC1CCN(C2CCCC2)C1` (configuration not stated), the percent response is 26% (active).

Take `O=C(CN1CCN(C(=O)c2ccco2)CC1)Nc1ccc(Cl)c(C(F)(F)F)c1`: the percent response was 24% (active).

Regarding `Cc1ccc(S(=O)(=O)NC(=O)N2CCCN(Cc3ccc(F)cc3)CC2)cc1`, the percent response was -4% (inactive).

Consider `CCC1=Nc2cc(C(=O)NCCN3CCCC3)ccc2Sc2ccc(C)cc21`, for which the percent response is 15% (inactive).

`Cc1cccc(NC(=O)c2cccc(C(F)(F)F)c2)c1`: the percent response is -2% (inactive).

Regarding `c1ccc(Nc2nc(N3CCOCC3)c3ccccc3n2)cc1`, the percent response is 38% (active).

Take `CC(C)CC(=O)N1CCN(Cc2ccccc2Br)CC1`: the percent response was 24% (active).

Regarding `CC1CCC(NC(=O)c2ccc(N3CCCC3=O)cc2)CC1` (configuration not stated), the percent response was 6% (inactive).

For the compound `CCOC(=O)c1cccc(NC(=O)c2ccc(F)cc2F)c1`, the percent response is -1% (inactive).

Turning to `Cc1ccc(NC(=O)COc2ccc(-n3ccnc3)cc2)cc1Cl`, the percent response was 27% (active).

For `CC1(C)C=Cc2c(ccc3c2OC[C@@H](c2ccc(O)cc2O)C3)O1`, the percent response is 2% (inactive).

In the case of `COc1ccc(CC(=O)Nc2cc(S(=O)(=O)N3CCCCC3)ccc2N2CCN(C)CC2)cc1`, the percent response is -1% (inactive).

For `CCN1CCN(CCNC(=O)c2ccc3c(c2)NC(=O)/C(=C\c2ccc(OC)c(OC)c2)S3)CC1`, the percent response is 17% (inactive).

For `O=C(Nc1cccnc1)c1cc([N+](=O)[O-])ccc1Cl`, the percent response was 6% (inactive).

Regarding `Cc1ccc(C(NC(=O)N2CCCC2)C(Cl)(Cl)Cl)cc1F` (configuration not stated), the percent response was -1% (inactive).

Take `CC(C)CC(=O)N1CCN(Cc2cccc(Cl)c2)CC1`: the percent response was 9% (inactive).

Consider `O=C(NCCN1CCOCC1)[C@H](Cc1ccccc1)N1C(=O)c2ccccc2C1=O`, for which the percent response is 26% (active).

On to `COc1ccc(-c2ccc(CNCCCN3CCOCC3)o2)cc1Cl`, for which the percent response was 2% (inactive).

In the case of `Cc1ccc(C)c(S(=O)(=O)Nc2cccc(-n3cnnn3)c2)c1`, the percent response was -1% (inactive).

For `C/C(=N\NC(=O)c1ccc(NS(=O)(=O)c2cccs2)cc1)c1ccc2ccccc2c1`, the percent response was -4% (inactive).

For the compound `CC1(C)Cc2ccccc2/C(=C/C(=O)c2ccccc2)N1`, the percent response was 3% (inactive).

For `Cc1ccc(S(=O)(=O)c2c[nH]c3ccc(C)cc3c2=O)cc1`, the percent response was 3% (inactive).

In the case of `Cc1cc(NC(=O)c2cnn3cccnc23)n(-c2ccccc2)n1`, the percent response was 5% (inactive).

As to `CN1CCN(c2nc(Nc3ccc(O)cc3)nc3ccccc23)CC1`, the percent response is 2% (inactive).

Regarding `Cc1cc(=O)[nH]c(SCc2cc(Cl)ccc2OC(F)F)n1`, the percent response was 1% (inactive).

Turning to `CN(C)S(=O)(=O)c1ccc(N/C=C(\[N+](=O)[O-])S(=O)(=O)c2ccccc2)cc1`, the percent response is -3% (inactive).

In the case of `COc1ccccc1CCNC(=O)CSc1nnc2ccc(-c3cccnc3)nn12`, the percent response was 6% (inactive).

Turning to `Cc1cccc(CCNC(=O)Cn2ncc3c([nH]c4ccc(C)cc43)c2=O)c1`, the percent response is -4% (inactive).

Consider `CCOC(=O)CC1C(=O)NCCN1c1nc2c(C)cccn2c(=O)c1/C=C1\SC(=S)N(C(C)CC)C1=O` (configuration not stated), for which the percent response is -23% (inactive).

For `O=C(CCc1nnc2ccc(NCCCN3CCCC3=O)nn12)NCc1ccccc1Cl`, the percent response is 6% (inactive).

On to `COc1ccc(Cn2c(=S)[nH]c3cc(C(=O)N4CCCCC4)ccc3c2=O)cc1`, for which the percent response was -5% (inactive).

In the case of `COc1ccc(S(=O)(=O)/N=C2\C=C(NS(=O)(=O)c3ccccc3)C(=O)c3ccccc32)cc1`, the percent response was -2% (inactive).

With `COc1ccc(NC(=O)CCNS(=O)(=O)c2ccc3c(c2)c(=O)n(C)c(=O)n3C)cc1OC`, the percent response was 56% (active).

On to `CC1CCCCN1C(=O)Cn1c(=O)oc2cc(S(=O)(=O)N3CCCCC3)ccc21` (configuration not stated), for which the percent response was 2% (inactive).

As to `CCOc1ccc(NC(=O)CCCCCN2C(=O)[C@@H]3Cc4ccccc4CN3C2=O)cc1`, the percent response was 0% (inactive).

With `O=c1[nH]c(N2CCOCC2)nc2ccccc12`, the percent response was 5% (inactive).

Regarding `CCOc1ccccc1OCCCNCc1ccccc1`, the percent response is 1% (inactive).

On to `Cc1ccc(NC(=S)N(CCCN2CCC(C)CC2)Cc2ccco2)cc1`, for which the percent response was -2% (inactive).

In the case of `CSc1ccc(/C=N/N2CCN(Cc3ccccc3Cl)CC2)cc1`, the percent response is -5% (inactive).

Take `CCCc1cc(=O)[nH]c(SCC(=O)N2C(C)CCCC2C)n1` (configuration not stated): the percent response was 12% (inactive).

`Cc1ccc(NC(=O)CCNS(=O)(=O)c2ccc3c(c2)oc(=O)n3C)cc1C`: the percent response was 3% (inactive).

With `O=C(CC1SCCNC1=O)Nc1ccc(Cl)cc1` (configuration not stated), the percent response is -10% (inactive).

As to `Cc1ccc2nc(-c3ccc(NC(=O)c4cccnc4)cc3)oc2c1`, the percent response is 0% (inactive).

Consider `CCOC(=O)C1=C(CN2CCc3ccccc32)NC(=O)NC1c1cc(C)ccc1C` (configuration not stated), for which the percent response was 5% (inactive).

As to `Fc1ccc(-c2ccc(CNCc3ccccn3)o2)cc1Cl`, the percent response was 25% (active).

For the compound `COc1cc(C2/C(=C(\O)c3ccc4c(c3)CC(C)O4)C(=O)C(=O)N2c2nnc(C)s2)cc(OC)c1OC` (configuration not stated), the percent response is 1% (inactive).

On to `Cc1ccc(NC(=O)COC(=O)C2C3CC4OC(=O)C2C4C3)cc1Cl` (configuration not stated), for which the percent response was 5% (inactive).

Turning to `CC(C)OCCCNC(=O)C1CC(=O)N(C2CCCCCCC2)C1` (configuration not stated), the percent response was 10% (inactive).

On to `Cc1ccc2c(C)c(C(=O)N(C)Cc3ccncn3)oc2c1C`, for which the percent response was 0% (inactive).

In the case of `Cc1ccc(S(=O)(=O)NCC(=O)N2CCOCCOCCOCCOCC2)cc1`, the percent response was -7% (inactive).

Regarding `O=C(Nc1ccc(Cl)cn1)c1cnn2cccnc12`, the percent response is 26% (active).

As to `Cc1c(CCOC(=O)CC23CC4CC(CC(C)(C4)C2)C3)sc[n+]1Cc1ccc([N+](=O)[O-])cc1`, the percent response was 54% (active).

Consider `O=C(OCc1cc2ccccc2[nH]c1=O)c1cccnc1`, for which the percent response is 8% (inactive).

Take `COc1ccc(S(=O)(=O)NCCc2cc3ccc(C)c(C)c3[nH]c2=O)cc1`: the percent response is 1% (inactive).

As for `CCOc1ccc(C(=O)Nc2c3c(nn2-c2ccccc2)CS(=O)(=O)C3)cc1`, the percent response was 6% (inactive).

Consider `O=C(CC1SCCNC1=O)Nc1ccc(Cl)c(Cl)c1` (configuration not stated), for which the percent response was 174% (active).

Turning to `COc1ccc(CCNC(=O)CSc2nnc3ccc(-c4ccncc4)nn23)cc1`, the percent response is 146% (active).

Consider `Cc1c(CCO)sc[n+]1CC(=O)OC12CC3CC(CC(C3)C1)C2`, for which the percent response is 0% (inactive).

Turning to `CCCC(=O)N1CCN(c2nnc(-c3ccc(C)cc3)c3ccccc23)CC1`, the percent response is 0% (inactive).

Take `CCC(=O)c1ccc(OCC(=O)Nc2ccc3nc(C)sc3c2)cc1`: the percent response was -22% (inactive).

Regarding `O=C(NC1CCN(S(=O)(=O)c2ccc(F)cc2)CC1)c1ccccc1`, the percent response was 4% (inactive).

For the compound `CN1C(=O)/C(=C/c2ccc(C(=O)NC3CCCC3)cc2)Oc2ccccc21`, the percent response was 2% (inactive).

Regarding `O=C(OCc1cc(Cl)ccc1OC(F)F)c1cccnc1`, the percent response is 152% (active).

`COc1ccc(C)cc1N(C(=O)Cn1nnc(-c2ccc(C)o2)n1)C(C(=O)NC1CCCC1)c1ccncc1` (configuration not stated): the percent response was -2% (inactive).

Take `CC(C)CC(=O)c1c[nH]c(C(=O)NCc2ccccc2)c1`: the percent response was 10% (inactive).

Turning to `O=C1N[C@H](Cc2ccccc2)C(=O)N[C@H]1Cc1cn(S(=O)(=O)c2ccccc2)c2ccccc12`, the percent response is 2% (inactive).

For the compound `O=C(CN1CCN(C(=O)c2ccco2)CC1)Nc1ccc2c(c1)OCO2`, the percent response is 7% (inactive).

For the compound `Cc1ccc(C(=O)c2coc3ccc(O)c(CN(C)C)c23)cc1`, the percent response was 11% (inactive).

As to `O=C(NC(Cc1ccc(O)cc1)C(=O)O)/C(=C/c1ccccc1)NC(=O)c1ccccc1` (configuration not stated), the percent response is 4% (inactive).

Take `Cn1c(=NC(=O)CSCC(=O)N2CCOCC2)sc2ccccc21`: the percent response was 25% (active).

`O=C(CCCN1C(=O)/C(=C/c2ccco2)SC1=S)Nc1ccccc1`: the percent response was 0% (inactive).

In the case of `O=C(CCN1C(=O)c2ccccc2C1=O)NCCN1CCOCC1`, the percent response is -3% (inactive).

Turning to `CN1CCN(/N=C/c2ccc(-c3ccc([N+](=O)[O-])cc3)o2)CC1`, the percent response was -2% (inactive).

Regarding `CN(C)CCCNC(=S)N1CCC(c2nc3ccccc3[nH]2)CC1`, the percent response is 4% (inactive).

Turning to `O=S(=O)(Oc1ccccc1C(=S)N1CCOCC1)c1ccc(Cl)cc1`, the percent response was 7% (inactive).

As to `O=C(NCCCN1CCCCCC1)c1ccc(N2CCCC2=O)cc1`, the percent response was 31% (active).
